# Hits are enriched below; roughly 19% of the tested compounds scored in any of these assays.
# IL-1B inflam inh = qHTS for Inhibitors of Inflammasome Signaling: IL-1-beta AlphaLISA Primary Screen; THP-1 LPS/ATP IL-1B secretion, AlphaLISA, 16 h; hits give low values; activity change, % at 57.5 µM; 4.7% of 360,000 active; in the data active means activity change below about -50%; inconclusive means mostly about -30% to -49%
#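 Secreted IL-1B measured by AlphaLISA bead assay after 16 h compound exposure of THP-1 cells; compounds (final up to 57.5 uM) added 1 h before LPS (250 ng/mL) and ATP (1.25 mM) stimulation; lower signal means less secretion.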
# HT1080 IDH1KD tx = qHTS for induction of synthetic lethality in tumor cells producing 2HG: qHTS for the HT-1080-IDH1KD cell line; HT-1080 IDH1 knockdown viability, ATP luminescence, 48 h; Potency, µM (highest dose often 46.1 µM), inactives show top-dose activity, negative = toxicity, usual class: cytotoxic; 2% of 360,000 active;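 further: potency means the concentration at half of the fitted maximal effect; 0% = DMSO wells and -100% = cell-free medium wells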
#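 Knockdown cells (IDH1KD HT-1080) received compounds 2 h after plating at 750 cells/well and were kept 48 h at 37 °C in 5% FBS RPMI. A CellTiter-Glo luminescence read gave % activity for curve fitting.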
# TDP1 cell CPT = qHTS for Inhibitors of human tyrosyl-DNA phosphodiesterase 1 (TDP1): qHTS in cells in presence of CPT | chicken DT40 Tdp1-/-;hTDP1 cells + 20 nM CPT, ATP luminescence, 48 h | Potency, µM (titrated, usually from 46.2 µM), without a hit: top-dose activity change, negative = growth inhibition, most hits filed as inhibitors | 12% of 420,000 active; further: potency means the concentration at half of the fitted maximal effect; nearly all actives have a fitted effect of over 55% in size
#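 Chicken DT40 Tdp1-/- cells complemented with human TDP1, 400 cells/well, exposed to compounds plus 20 nM camptothecin for at least 48 h at 37 C; viability read as ATP content by CellTiter-Glo luminescence.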
# ELG1 DNA repair = qHTS screen for small molecules that inhibit ELG1-dependent DNA repair in human embryonic kidney (HEK293T) cells expressing luciferase-tagged ELG1 | HEK293T ELG1-luciferase reporter, luminescence, 16 h; DNA damage induced by 5-fluorouridine | Potency, µM (highest dose often 46.1 µM), for the others: top-dose activity change, negative = inhibition, hits mostly inhibitors | 2.3% of 330,000 active | AID 504467, 2011; further: potency means the concentration at half of the fitted maximal effect; nearly all actives have a fitted effect of over 55% in size
#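 Luminescence from the luciferase reporter, measured 30 min after ONE-Glo reagent at room temperature, was the read-out. Beforehand, 2,000 cells per well were exposed for 16 hr at 37 °C to 5-fluorouridine together with compound or vehicle.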
# TDP1 cell noCPT = qHTS for Inhibitors of human tyrosyl-DNA phosphodiesterase 1 (TDP1): qHTS in cells in absence of CPT. Potency, µM (highest dose often 46.2 µM), inactives show at the top dose activity change, negative = growth inhibition, hits mostly inhibitors. DT40 Tdp1-/- hTDP1 cells, no CPT, ATP luminescence, 48 h. 15% of 420,000 active; further: potency means the concentration at half of the fitted maximal effect; nearly all actives have a fitted effect of over 55% in size
#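 Compound effects on proliferation are scored in DT40 Tdp1-/-;hTDP1 cells in the absence of CPT. ATP levels (CellTiter-Glo luminescence) are recorded after a ≥48 hr, 37 °C incubation.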
# HT1080NT lethal = qHTS for induction of synthetic lethality in tumor cells producing 2HG: qHTS for the HT-1080-NT fibrosarcoma cell line. HT-1080-NT fibrosarcoma viability, CellTiter-Glo ATP luminescence, 48 h. Potency, µM (doses to about 46.1 µM), for inactives: at the highest dose activity, negative = less viability, hits mostly cytotoxic. 1.6% of 360,000 active. AID 686970, 2013;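 further: NT is the 2HG producing partner of a matched IDH1 knockdown line; potency means the concentration at half of the fitted maximal effect; 0% = DMSO-treated cells and -100% = media-only wells without cells; nearly all actives have a fitted effect of over 55% in size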
#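 Compounds were tested in concentration-response format on HT-1080-NT cells for 48 hours at 37 degrees C. Cell viability came from CellTiter-Glo luminescence; curves were classified by r2, response magnitude and activity.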
# An asterisk follows results filed as active; i = inactive; ? = inconclusive; / = no result given. Unless noted, the call rests on the fitted dose curve; in most records, active means well fitted curve in the direction sought with a large enough effect; inconclusive means small, poorly fitted or top-dose-only effect, or another doubt; inactive means no such curve, though single readings can be large; an effect the other way counts as inactive or inconclusive. Unless noted, on the % scale 0 is the no-effect control and ±100 the full control effect.
SMILES,IL-1B inflam inh,HT1080 IDH1KD tx,TDP1 cell CPT,ELG1 DNA repair,TDP1 cell noCPT,HT1080NT lethal
CC(/C=C/c1ccc2c(c1)OCO2)=N/NC(=O)c1cccnc1,3,-6%,-30%,16%,?,-7%
COc1ccc(Cl)cc1NC(=O)CSc1nnc(C)n2c1cc1sccc12,/,/,0%,/,-14%,/
O=C(NC1CC(=O)N(c2ccc(Cl)cc2)C1)c1cc2ccccc2o1 (stereo not given),/,/,-1%,/,-19%,/
CCC/C=C/c1ccc(CN2C(C)C(=O)N(Cc3cn(CCC4OCCCO4)nn3)CCS2(=O)=O)cc1 (stereo not given),-24,-15%,?,/,13µM*,-19%
O=[N+]([O-])c1ccc(-c2cn3ccccc3n2)cc1,?,1%,?,/,?,-2%
COCCn1c(C)cc(C(=O)COc2ccc(N(C)S(=O)(=O)c3ccc(C)cc3)cc2)c1C,2,-18%,18µM*,?,?,-2%
CCc1ccc(S(=O)(=O)Nc2ccc(O)c3ccccc23)cc1,-16,-8%,6.5µM*,?,6.5µM*,-19%
CCN(CCNC(=O)C1CCN(Cc2nc(-c3ccc(Cl)cc3)oc2C)CC1)c1ccccc1,-54*,?,23µM*,16µM*,18µM*,?
Cc1ccc(CN(C(=O)COc2ccc([N+](=O)[O-])cc2)c2ccccn2)cc1,/,/,?,/,16µM*,/
NS(=O)(=O)c1ccc(NC(=O)c2cccc3cc4ccccc4nc23)cc1,?,?,5.8µM*,/,5.2µM*,4%
Cc1ccc(N(C(=O)c2snc(C(N)=O)c2N)C(C(=O)NC2CCCC2)c2ccc(C)o2)cc1 (stereo not given),-77*,-20%,?,?,?,-22%
S=C(Nc1ccc(Cl)cc1Cl)NC1CCN(Cc2ccccc2)CC1,4,-12%,21µM*,-3%,16µM*,-20%
COc1cc(-c2nc3ccccn3c2NCc2ccccc2)ccc1SC1CCCCC1,-29,?,26µM*,?,?,?
CCOc1ccccc1NC(=O)CCCc1nc2ccccc2c(=O)[nH]1,13,?,-16%,-18%,?,1%
c1ccc(Cc2nn3c(Cn4nnc5ccccc54)nnc3s2)cc1,-5,-16%,?,15%,-25%,-21%
COC(=O)C1OC(OC2CC[C@]3(C)C(CC[C@@]4(C)[C@@H]3CC=C3[C@@H]5CC(C)(C)CC[C@]5(C(=O)OC5OC(CO)C(O)C(O)C5O)CC[C@]34C)C2(C)C)C(O)C(O)C1O[C@H]1OCC(O)C(O)C1O (stereo not given in full),-56*,?,?,?,-74%,?
C=CCn1c(SCC(=O)N2CCN(C(=O)OCC)CC2)nc2c([nH]c3ccccc32)c1=O,1,5%,?,/,16µM*,-1%
COc1ccc(C)c2sc(=NC(=O)c3cccc(N4C(=O)CCC4=O)c3)n(C)c12,46,-8%,-12%,?,3%,-2%
COc1cc(/C=C/C(=O)c2ccc3c(c2)OCO3)cc(OC)c1OC,-97*,?,?,16µM*,12µM*,?
CC(c1nc2ccccc2c(=O)[nH]1)N1CCN(S(=O)(=O)c2ccc(F)c(Cl)c2)CC1 (stereo not given),-4,-17%,18µM*,/,?,-20%
O=C(OCC(=O)N1CCN(C(=O)c2ccco2)CC1)c1cc(-c2cccc(Br)c2)nc2ccccc12,-67*,-18%,?,16µM*,-19%,-16%
Cc1ccccc1NS(=O)(=O)c1ccc(C(=O)NCC(c2ccco2)N2CCCCC2)cc1 (stereo not given),-13,-11%,?,?,23µM*,-5%
O=C(Nc1ccccc1)c1ccccc1NS(=O)(=O)c1ccc(Cl)s1,0,?,?,-16%,?,?
CC(OC(=O)Cc1n[nH]c(=O)c2ccccc12)C(=O)Nc1ccc(F)cc1Cl (stereo not given),1,-3%,-23%,2%,-16%,0%
CSc1ncc(C(=O)Nc2ccc(Cl)cc2)c(C)n1,22,-12%,12%,8%,?,-6%
SMILES,IL-1B inflam inh,HT1080 IDH1KD tx,TDP1 cell CPT,ELG1 DNA repair,TDP1 cell noCPT,HT1080NT lethal
CCN(CC)C(=O)C1=C(C)N(Cc2ccccc2)C(=O)C(CC(=O)NC2CCCC2)C1 (stereo not given),-11,1%,-14%,/,-19%,-4%
NS(=O)(=O)c1ccc(NC(=O)c2cccc3ccccc23)cc1,-15,-5%,11%,-3%,2%,3%
COc1ccc(/C=N/NC(=O)CCC(=O)Nc2ccccc2)cc1OC,-5,0%,-4%,8%,-23%,-12%
N#Cc1ccccc1OCC(=O)N1CCN(c2ccccc2F)CC1,/,/,-19%,/,-14%,/
O=[N+]([O-])c1ccc(-c2csc(NN=C3CCCC3)n2)cc1,?,-21%,4.1µM*,15%,10µM*,?
CCc1ccc(CN(C)C(=O)CCc2nc3ccccc3n(-c3ccc(OC)cc3)c2=O)cc1,-56*,15µM*,16µM*,-26%,21µM*,-13%
Cc1ccc(S(=O)(=O)N2C[C@@H]3[C@H]4CC[C@H](C4)[C@@H]3[C@@H](C)[C@H]2C#N)cc1,18,3%,21µM*,-1%,?,5%
N=c1oc2cc(O)ccc2cc1C(=O)Nc1ccc(Cl)cc1,-89*,?,?,?,8%,-4%
O=S(=O)(NCC(c1ccco1)N1CCOCC1)c1ccc(F)cc1 (stereo not given),/,/,-12%,/,-10%,/
COc1ccc(CCNC(=O)c2cnc3ccc(C)cn3c2=O)cc1OC,/,/,21µM*,/,?,/
Cc1cccc(CNc2nc(-c3ccccc3CN(C)C)nc3ccccc23)c1,/,/,13µM*,/,5.2µM*,/
CCCN(C(=O)c1cc2c(=O)[nH]c3ccc(C)cc3c2s1)c1ccc(CC)cc1,/,/,-3%,/,-11%,/
CCOc1ccc(/C=N/Nc2cc(N3CCOCC3)ncn2)c(O)c1,99,2.3µM*,5.8µM*,/,5.8µM*,?
CCc1nc(N2CCCCC2)c2oc3ccccc3c2n1,-8,?,?,/,?,?
COc1ccc(C(=O)c2c3ccc(C(F)(F)F)cc3[n+]([O-])n2CCCC(N)=O)cc1,-2,-2%,1%,1%,-16%,-2%
